These results are taken from PubChem BioAssay AID1345083 (National Center for Advancing Translational Sciences (NCATS), 2018).

The structures appear in SMILES notation. Hit rate of the full screen: of about 94,000 compounds, about 6,200 (6.6%) were called active. Entries that show only a call come without a potency. Inconclusive results (about 31%) are left out. The call rests on the fitted dose curve; in most records, active means well fitted inhibition curve with a large enough effect; inconclusive means small, poorly fitted or top-dose-only effect; inactive means flat fitted curve, though single readings scatter. This excerpt belongs to a sample that is enriched for actives.
Potency means the concentration at half of the fitted maximal effect.

The test is described as follows: Cytotoxic Profiling in HEK 293 Cell Line of Diverse Libraries Using Quantitative High-Throughput Screening. Further: nearly all actives have a fitted effect of over 60% in size. The settings on record: HEK 293 viability, ATP luminescence (CellTiter-Glo), 48-72 h; series mostly up to 115 µM. In outline: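 CellTiter-Glo luminescence (cellular ATP) was read after 48 or 72 hr of compound exposure at 37 degree Celsius. Cells were HEK 293 plated at 250 cells/well.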
For the molecule `CC(C)CN1C(=O)c2cccn2CC1C(=O)NC1CCS(=O)(=O)C1` (centres undefined), the Potency result is “inactive”. Next, `Cc1cccc(Cl)c1NC(=O)Cn1c(C)cc2nc3n(c(=O)c21)CCCCC3`: “inactive”; `O=C(c1cccc(Cl)c1)N1CCC(C(=O)N2CCCC(c3nc4ccncc4[nH]3)C2)CC1` (centres undefined): “inactive”; `C#CCN[C@@H]1C[C@@H]2c3[nH]c4ccccc4c3C[C@@H](C(=O)OC)N2[C@H](c2ccc(F)cc2)C1`: 31.6 µM (active). The value for `Cc1c(C(=O)N2CCn3nc(CO)cc3C2)cnc2cc(=O)[nH]n12` was “inactive”; that for `O=C(Cc1cccc(F)c1)N1CCCC(Cc2nncn2-c2ccccc2)C1` (centres undefined) was “inactive”; that for `COc1cc(CN2CCC3(CC2)CC(O)CCO3)ccc1F` (centres undefined) was “inactive”. Next, `CN(CCCNC1CCC2(CCNCC2)CC1)c1ccccc1`: 79.4 µM (active); `COc1ccc(-c2cc(N3CCCC(NC(=O)c4ccsc4)C3)n[nH]2)cc1` (centres undefined): 35.5 µM (active). As to `CNC(=O)N1CCCC1c1nc(C2CN(C(=O)c3nccn3C)C2)no1` (centres undefined), the Potency entry is “inactive”. Next, `O=C(Cc1cccc(Cl)c1)N1CCC2(CN[S+](=O)([O-])c3cccnc3O2)C1` (centres undefined): “inactive”. As to `CCOc1cc(=O)n2c(c1C(=O)NCc1cccc(Cl)c1)CCCC2`, the Potency entry was “inactive”. Next, `Cc1cccc(NC(=O)N2CC(Oc3ccc(-c4nc(C)no4)cc3)C2)c1`: “inactive”; `CCCCc1cc(C[C@H]2CNCC[C@H]2CC(=O)N2CCC(n3c(=O)[nH]c4ccccc43)CC2)no1`: “inactive”. With `CCC(C)NC(=O)C1COC2(CCN(C(=O)CC(C)(C)C)CC2)N1C(=O)c1cccc(OC)c1` (centres undefined), the Potency entry was “inactive”.

With `COCc1nc2nccc(-c3ccccc3)n2n1`, the Potency result is “inactive”. The value for `O=C(Nc1cccc(-n2cccn2)c1)C1CCCN(C2CCN(Cc3ccco3)CC2)C1` (centres undefined) was “inactive”. Next, `O=C(c1cccc(F)c1)N1CCC(CCOc2ccc(F)cc2)C1` (centres undefined): 44.7 µM (active). Next, `COCC(=O)N(C1CCOCC1)C1CCN(S(=O)(=O)c2ccc(F)c(F)c2)CC1`: “inactive”. As for `CC(C)(C)n1nnnc1C1CC2(CCOCC2)C(=O)N1Cc1cccc(F)c1` (centres undefined), the Potency entry is “inactive”. Take `O=C(NC1CCCCC1)N1CCCCC1c1noc(COCC2CC2)n1` (centres undefined): the Potency entry was “inactive”. Next, `C[S+](=O)([O-])N1CC2(Cc3ccccc31)CN(C(=O)C1CC1)C2`: “inactive”; `O=C(O)CN1CCNc2nc(CNc3ccc(F)cc3)n(Cc3ccccc3)c2C1=O`: “inactive”; `CN(C)c1ccc(C(=O)N[C@H]2C[C@H]3C(=O)NC[C@@H](CCC(=O)N4CCc5ccccc54)N3C2)cc1`: “inactive”. The value for `COc1ccc(Nc2ccnc(N3CCC(C(=O)N4CCN(C(C)=O)CC4)CC3)n2)cc1` was “inactive”; that for `Cn1nnc(-c2ccc(C(=O)N[C@H]3C[C@@H]4OCC[C@H]34)cc2)n1` was “inactive”; that for `O=C(c1ccc(F)cc1)N1CCC2(CC1)CCN(Cc1cccs1)c1ccccc1O2` was 44.7 µM (active). As for `Cc1cc(C(=O)N2CCCC(Cc3noc(-c4cccnc4)n3)C2)nn1C` (centres undefined), the Potency entry was “inactive”. The value for `Cc1cnc(C(=O)N2CC[C@H](CO)[C@H](N(C)C)C2)cn1` was “inactive”.

On to `CC(=O)Nc1cccc(OCC2CN(Cc3cccc(C(F)(F)F)c3)C(=O)c3c(ccnc3-c3ccc(OCC(=O)O)cc3)O2)c1` (centres undefined), for which the Potency entry is “inactive”.

Turning to `COc1ccc(-c2cccc(C(=O)N3CCC(NC(=O)c4ccc(C(F)(F)F)cc4)CC3)c2)nn1`, the Potency was 39.8 µM (active).

With `CC(C)CNC(=O)C1Cn2cccc2C(=O)N1CC(C)C` (centres undefined), the Potency entry is “inactive”. With `Cc1nn(-c2ccccc2)c2c1C(C(C)C)N(C1CN(C(=O)c3ccccc3Cl)C1)C2=O` (centres undefined), the Potency result was “inactive”. Next, `Cc1cccc(OCC(=O)N2CCCC(n3cc(-c4noc(C)n4)nn3)C2)c1` (centres undefined): “inactive”; `COc1ccccc1CN1CCc2nc(C(C)C)nc(-c3ccc(O)cc3)c2C1`: “inactive”; `COCC1CCCCN1c1ccc(C(=O)NCCCc2ccccn2)cn1` (centres undefined): “inactive”. The value for `COc1ccccc1-c1onc(C)c1C(=O)NCCC(c1ccccc1)c1ccccc1` was 25.1 µM (active). Next, `CN(C)C(=O)c1n[nH]c2c1CN(C(=O)c1ccccc1Br)CC2`: “inactive”; `COCC1CN(C2CCC2)CC12CCN(C(=O)C1CCN(C(C)=O)CC1)CC2` (centres undefined): “inactive”; `CNC(=O)c1cc(C2CC2)nc2onc(C3CCCN(C(=O)C4CC4)C3)c12` (centres undefined): “inactive”. For `Cn1nnc(-c2ccc(C(=O)N3CCC4(CCCO4)CC3)cc2)n1`, the Potency entry was “inactive”. Next, `COCCN1C(=O)[C@@H]2C[C@@H](CN2C(=O)Nc2ccccc2)Oc2ccccc21`: “inactive”; `N#Cc1ccc(-c2nc(C(=O)NC3CCCCCC3)no2)cc1`: “inactive”; `Cc1ccc(S(=O)(=O)N(C)Cc2ccccc2C(F)(F)F)cc1`: 70.8 µM (active). The value for `COc1ccc2[nH]cc(CCNC(=O)C3CCCN(Cc4ccncc4)CCC(=O)NCC3)c2c1` (centres undefined) was “inactive”. Consider `O=S(=O)(c1ccccc1)N1CCC(F)(c2nc(Cc3ccccc3)no2)CC1`, for which the Potency was 44.7 µM (active). Next, `COc1cccc(-c2cccc(C(=O)N3CCCC3C(=O)NCC3CC3)c2)c1` (centres undefined): “inactive”. On to `O=C1NCCCCCCN(Cc2ccncc2)[C@@H]2CN(C(=O)NCCc3ccccc3)CC[C@@H]12`, for which the Potency entry is “inactive”. As for `O=C(O)CCc1cc2n(n1)CCCN(C(=O)CN1CCOC1=O)C2`, the Potency entry was “inactive”. The value for `CC(=O)N1CCc2[nH]cnc2C12CCN(C(=O)c1ccc(C)c(C)c1)CC2` was “inactive”.

On to `CC(C)CC(=O)N1CCCN(c2nnc3ccccn23)CC1`, for which the Potency result is “inactive”. The value for `CCn1ccc(C(=O)NC2CCCN(c3cc(-c4ccc(F)cc4)[nH]n3)C2)n1` (centres undefined) was “inactive”; that for `COCCNC(=O)C1COC2(CCN(C(=O)c3ccc(F)cc3)CC2)N1C(=O)c1ccccc1C` (centres undefined) was “inactive”. The value for `CC1CCC2(CC1)NC(=O)N(CC(=O)NCc1ccco1)C2=O` (centres undefined) was “inactive”. Next, `Cn1cc(CN2CC[C@H](c3nnc(-c4cccnc4)o3)C2)c2ccccc21`: “inactive”; `CCOC(=O)N1CCC(N2CCN(Cc3ccccc3F)C(CCO)C2)CC1` (centres undefined): “inactive”.

With `CNC(=O)CN(C)C(=O)[C@@H]1CN(c2ncccn2)C[C@H]1COC`, the Potency entry is “inactive”. Next, `O=C(NC1CC1)c1ccc(N2CC3CC(C2)[C@H]2CCCC(=O)N2C3)nc1` (some centres undefined): “inactive”. The value for `COc1ccc(C2Cn3nnc(-c4noc(-c5ccc(OC)cc5C)n4)c3CO2)cc1` (centres undefined) was “inactive”; that for `COc1ccc(-n2nc(-c3ccccc3)n(CC(=O)N(C)CC(C)C)c2=O)cc1` was “inactive”.

`Cn1ncc2c(C(=O)NCc3ccccc3)cc(-c3ccc(C(F)(F)F)cc3)nc21`: the Potency is 79.4 µM (active). Take `CN(C)c1cccc(Nc2cc3c(cn2)NCCN(Cc2ccccc2)C3)c1`: the Potency is 63.1 µM (active). The value for `Cn1c(=O)[nH]cc(CC(=O)N2CCn3nc(Cc4ccccc4)cc3C2)c1=O` was “inactive”; that for `O=C(NCC1CCOCC1)Nc1cccc(Cl)c1` was “inactive”.
